CYP2C9 act – CYP2C9 (human) activation; hit rate 1.4% among 96,000; P11712; activation factor at 5 µM; recombinant CYP2C9, luciferin-H conversion, luminescence; stronger effect = higher value; factor 1 = untreated enzyme, 0 = blocked;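 active = activation factor of 2 or more for CYP2C9 at a 5 µM dose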
Target sequence (P11712 whole entry, looked up): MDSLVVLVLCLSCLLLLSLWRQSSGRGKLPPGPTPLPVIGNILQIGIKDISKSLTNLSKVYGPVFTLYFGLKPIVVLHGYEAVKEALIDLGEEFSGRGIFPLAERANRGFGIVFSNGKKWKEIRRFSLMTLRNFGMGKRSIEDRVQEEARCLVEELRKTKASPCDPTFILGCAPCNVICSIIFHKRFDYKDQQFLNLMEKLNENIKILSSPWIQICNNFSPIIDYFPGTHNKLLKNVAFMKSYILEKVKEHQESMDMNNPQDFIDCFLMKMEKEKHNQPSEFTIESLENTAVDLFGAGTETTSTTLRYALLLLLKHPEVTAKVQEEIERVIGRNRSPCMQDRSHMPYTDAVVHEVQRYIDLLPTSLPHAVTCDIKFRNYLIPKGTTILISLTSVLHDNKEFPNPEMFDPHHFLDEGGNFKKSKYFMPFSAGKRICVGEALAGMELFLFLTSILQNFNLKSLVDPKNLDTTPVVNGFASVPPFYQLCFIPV
PTK2B oligo ant – antagonists of human Pyk2 oligomerization. z-score (the deposit names both 25 µM and 10 µM). Q293 cells, Pyk2 FERM NanoBiT luminescence; stronger effect = lower value. Q14289. AID 1347419. hit rate 0.83% among 99,000;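 active = Z-score of -3 or lower, scaled per plate to the spread of control and sample wells; inactive = z-score above -3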;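 note: negative z-score means lost luminescence so less FERM oligomerization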
CYP2C19 activ – increases human CYP2C19 enzyme activity; recombinant CYP2C19, luciferin-H EGE luminescence; stronger effect = higher value; 0 = fully inhibited enzyme, 1 = untreated enzyme; activation factor at 5 µM; AID 1025; 96,000 tested, under 10 active;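 active = activation factor of at least 2 at 5 µM in the primary screen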
CYP2C9 inh – human CYP2C9 inhibition | P11712 | CYP2C9 Supersomes, luciferin-H conversion, luminescence | inhibition, % at 5 µM | hit rate 20% among 96,000 | AID 777;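 active = blocking of liver enzyme CYP2C9 beyond about 50% at 5 µM, limit read from the data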
CYP2C19 inhib – blocks human cytochrome P450 2C19. hit rate 21% among 96,000. P33261. inhibition, % at 5 µM. CYP2C19 Supersomes, luciferin-H EGE luminescence, 30 min;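 active = CYP2C19 inhibition above a set limit at 5 µM in the primary screen, cut at about 50% in these data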
A number is an active result; – = inactive; · = not tested or not shown. Shown are actives, neighbours in structure and some others; about 28% of the full set was active somewhere.

SMILES | CYP2C9 act | PTK2B oligo ant | CYP2C19 activ | CYP2C9 inh | CYP2C19 inhib
Cc1ccc(-c2noc(CCC(=O)NC3CCN(Cc4ccccc4)CC3)n2)cc1 | – | – | – | 72 | 55
CCn1c(SCC(=O)Nc2cc3oc4ccccc4c3cc2OC)nnc1-c1cccs1 | – | – | – | 55 | –
CC1CN(C(=O)CSc2nnc3c(Cl)cc(Cl)cn23)CC(C)O1 (stereo not drawn) | – | – | – | – | –
Cc1ccc2nc(SCC(=O)N3CCOCC3)[nH]c2c1 | – | – | – | – | 68
O=C(CCc1ccc(S(=O)(=O)NCc2ccccc2)cc1)NCc1ccc2c(c1)OCO2 | – | – | – | 76.2 | 56.0
O=S(CCc1ccncc1)Cc1ccccc1 (stereo not drawn) | – | – | – | 53 | 85
O=C(Nc1ccccc1F)C1CCCN(S(=O)(=O)c2cccc3cccnc23)C1 (stereo not drawn) | – | · | – | – | 75.6
COCCNC(=O)c1onc(CSc2cc(C)cc(C)c2)c1C(=O)O | – | · | – | – | –
COc1ccc(C(c2sc3ncnn3c2O)N2CCN(c3ccccc3F)CC2)cc1OC (stereo not drawn) | – | · | – | – | –
Cc1c(Cl)c([N+](=O)[O-])nn1CC(=O)Nc1c(C)n(C)n(-c2ccccc2)c1=O | – | – | – | – | –
Cc1nc2ccccc2c2c1C(=O)N(Cc1cccnc1)C2=O | – | – | – | – | 97.2
Cc1ccc(C(=O)Nc2cc(C(C)C)c(O)c(C(C)C)c2)cc1 | · | – | · | · | ·
CCC(Oc1cc(Cl)ccc1Cl)C(=O)NN1C(=O)C2C3CCC(C3=C(C)C)C2C1=O (stereo not drawn) | – | – | – | – | –
O=C(O)CCc1nn2c3ccccc3nc2n(-c2ccccc2)c1=O | – | – | – | – | –
COCCSc1ccccc1C(=O)NCCCn1ccnc1 | – | – | – | – | 68
COCCNC(=O)c1onc(CSc2ccc(C)c(C)c2)c1C(=O)O | – | · | – | – | –
CC(C)c1nc(SCC(=O)c2ccccc2)c2c(=O)n(C)c(=O)n(C)c2n1 | – | · | – | – | –
CC(C)(C)n1nnnc1C(c1ccc(C(F)(F)F)cc1)N(Cc1ccccc1)Cc1ccco1 (stereo not drawn) | – | – | – | – | –
COc1ccc(N2CCN(Cc3nc4ccsc4c(=O)[nH]3)CC2)cc1 | – | – | – | – | –
O=C(COc1ccc(S(=O)(=O)NC2CCCCC2)cc1)NC1CCCCC1 | · | – | · | · | ·
O=C(CC(c1ccccc1)c1cc(Br)ccc1O)NCCN1CCOCC1 (stereo not drawn) | – | – | – | 56.2 | 84.9
O=C(Nc1ccc(Cl)cc1)N1CCCC1 | – | – | – | – | –
COCCn1c(C)cc(C(=O)CSc2ccc3ccccc3n2)c1C | – | – | – | – | 68
N#CCCN/N=C(/Cc1nc2ccccc2[nH]1)c1cccc(Cl)c1 | – | – | – | 63 | 86
CC1(C)CC(=O)CC(C)(C)N1OC(=O)c1ccccn1 | – | – | – | – | –
SMILES | CYP2C9 act | PTK2B oligo ant | CYP2C19 activ | CYP2C9 inh | CYP2C19 inhib
Nc1c(NCCC2=CCCCC2)c(=O)[nH]c(=O)n1Cc1ccccc1 | – | – | – | – | –
c1cncc(-c2nc3ccccn3c2Nc2ccc3c(c2)OCCO3)c1 | – | · | – | – | –
O=C(O)C1CSC(c2ccncc2)N1 (stereo not drawn) | – | – | – | 73.3 | 58.9
CCCCNC(=O)NS(=O)(=O)c1ccc(NS(=O)(=O)c2ccccc2)cc1 | – | – | – | 55 | –
CC(=O)Nc1ccc(C2Nc3ccccc3C(=O)N2C2CCCCC2)cc1 (stereo not drawn) | – | – | – | 83.6 | –
CCOC(=O)C1CCCN(C(=O)c2cc(-c3ccccc3)on2)C1 (stereo not drawn) | 2.5 | – | – | – | –
CN(C(=O)CCc1nc2ccccc2s1)c1ccccc1 | – | – | – | – | 70
COC(=O)c1ccc(NC(=O)c2ccc(N(C)S(C)(=O)=O)cc2)cc1 | – | – | – | – | –
CC1CCCCN1CCNC(=O)C1CCN(S(=O)(=O)N2CCCCC2)CC1 (stereo not drawn) | – | – | – | – | –
CC(C)OC(=O)CSc1nnc(-c2ccccc2)n1N | – | – | – | – | 60.5
CNC(=O)CSc1nnnn1-c1ccc2c(c1)OCCO2 | · | – | · | · | ·
COc1ccc(C(C(=O)NC2CCCC2)N(Cc2ccc(F)cc2)C(=O)c2ccn[nH]2)cc1OC (stereo not drawn) | – | – | – | – | –
O=C(COc1ccccc1F)Nc1nnc(-c2ccncc2)s1 | – | – | – | 95 | 93
Cn1c(=O)c2c(nc(NCc3ccco3)n2C/C=C/c2ccccc2)n(C)c1=O | – | -3.04 | – | – | 73.6
Cc1ccc(S(=O)(=O)C2(C(=O)Nc3cccnc3)CC2)cc1 | – | · | – | – | 56
Cc1c(NC(=O)C(C)NCC2CCCO2)c(=O)n(-c2ccccc2)n1C (stereo not drawn) | – | – | – | – | –
COc1cccc(Oc2cn[nH]c2-c2ccc(OC)cc2O)c1 | – | – | – | 99.8 | 99.2
Cc1ccc(C(=O)C(C)OC(=O)c2n[nH]c(=O)c3ccccc23)cc1 (stereo not drawn) | – | – | – | 84 | 68
C=CCn1cnc2scc(-c3ccc(C)cc3)c2c1=O | – | – | – | 65.2 | 92.2
COc1ccc(C2CC(C(F)(F)F)n3ncc(C(=O)Nc4cccc(O)c4)c3N2)cc1OC (stereo not drawn) | – | – | – | 50 | –
CCC(c1nnnn1CC1CCCO1)N(CCCO)Cc1cc2cccc(C)c2[nH]c1=O (stereo not drawn) | – | – | – | – | –
COc1ccc(/C=N/NS(=O)(=O)c2ccccc2)cc1OS(=O)(=O)c1ccccc1 | – | – | – | 94 | –
COCCN1C=C(C(=O)OC)C(c2ccc(OC)c(OC)c2)C(C(=O)OC)=C1 | – | – | – | – | –
c1ccc(SCc2nc(-c3ccccn3)no2)cc1 | – | – | – | – | 76
Cc1ccc2cc(CN(Cc3cccs3)Cc3nnnn3CC3CCCO3)c(=O)[nH]c2c1C (stereo not drawn) | – | – | – | – | 56
SMILES | CYP2C9 act | PTK2B oligo ant | CYP2C19 activ | CYP2C9 inh | CYP2C19 inhib
Cc1cc(NC(=O)C(C)C)ncc1NC(=O)CCc1ccccc1 | · | – | · | · | ·
CC(=O)Nc1ccc(N2CCCCC2)c(C(=O)Nc2cccc(C)c2)c1 | – | – | – | 56.7 | 50.3
CC(=O)N1CCC(=O)N(C(C)C)c2ccccc21 | – | – | – | – | –
CCOc1cc(/C=N/NC(N)=O)cc(Br)c1OCC(=O)Nc1ccccc1C | – | – | – | 82.4 | 58.8
Cc1ccc(/C(N)=N/OC(=O)COc2ccccc2Cl)cc1 | – | – | – | – | –
CCCCCn1c(CN2CCN(c3cc(Cl)ccc3C)CC2)nc2c1c(=O)[nH]c(=O)n2C | – | – | – | – | –
COc1cccc(NC(=O)N2CCCC2C(=O)NC2CC2)c1 (stereo not drawn) | – | – | – | – | –
CCOC(=O)c1ccc(Nc2cc(C)nc(C)c2C(=O)OCC)cc1 | – | – | – | 52.3 | 88.8
CC(=O)Nc1c(C(=O)N2CCOCC2)cnn1-c1ccc(C)c(C)c1 | – | – | – | – | –
COc1cc(Cl)c(C)cc1NC(=O)COc1cc(C)nc(C(C)C)n1 | – | – | – | 51 | –
COc1ccccc1NC(=O)c1ccc(N)cc1 | 4.1 | – | – | – | –
Cc1cc(C)n(-c2ccc(-n3ccnc3)nn2)n1 | – | – | – | – | 99.4

Screening data from PubChem BioAssay.
